# Most compounds without a hit are left out; they make up all but 6.2% or so of the library.
# Gal4-VP16 FLuc: counter-screen for ROR gamma inhibitors: Gal4-VP16 reporter | Potency, µM (doses to about 53.6 µM), inactives show at the top dose activity, negative = inhibition, hits mostly inhibitors | Drosophila S2 Gal4-VP16 UAS-luciferase, luminescence, 20 h | 310,000 tested, 3.5% active;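 also: Gal4-VP16 expression switched on by copper sulfate through the metallothionein promoter; nearly all actives have a fitted effect of over 50% in size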
# RORg inh: blocks mouse ROR gamma transcriptional activity; Potency, µM (top dose mostly 53.6 µM), for the others: top-dose activity change, negative = inhibition, hits mostly inhibitors; 310,000 tested, 5.4% active; AID 2551; P51450; Drosophila S2 Gal4-RORgamma UAS-luciferase reporter, 20 h; also: nearly all actives have a fitted effect of over 60% in size
# Target sequence (P51450 whole entry, looked up, the tested form may be a part): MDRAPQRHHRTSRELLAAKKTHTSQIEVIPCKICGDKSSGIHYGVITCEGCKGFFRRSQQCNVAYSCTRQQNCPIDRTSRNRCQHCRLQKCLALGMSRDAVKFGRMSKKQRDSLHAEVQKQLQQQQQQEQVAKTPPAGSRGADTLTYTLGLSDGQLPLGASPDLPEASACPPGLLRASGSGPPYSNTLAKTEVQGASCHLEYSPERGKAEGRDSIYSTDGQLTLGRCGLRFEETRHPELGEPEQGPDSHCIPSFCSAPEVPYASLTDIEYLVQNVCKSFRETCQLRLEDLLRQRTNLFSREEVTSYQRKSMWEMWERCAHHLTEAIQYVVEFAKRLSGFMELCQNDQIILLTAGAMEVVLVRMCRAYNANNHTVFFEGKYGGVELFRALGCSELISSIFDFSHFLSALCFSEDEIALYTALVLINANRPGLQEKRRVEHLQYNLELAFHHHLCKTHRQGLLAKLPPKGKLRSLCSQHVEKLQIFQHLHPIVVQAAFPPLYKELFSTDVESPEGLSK
#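 Using a luciferase readout, inhibitors were identified by reduced reporter activity in Drosophila cells coexpressing a copper-inducible Gal4–ROR gamma fusion and UAS-driven Photinus luciferase, incubated 20 hr after 700 uM copper sulfate.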
# KinaseGlo FLuc: counter-screen: inhibitors of Kinase-Glo firefly luciferase; Potency, µM (highest dose often 38.3 µM), for inactives: top-dose activity change, negative = inhibition, most hits filed as inhibitors; 200,000 tested, 0.28% active; Q27757; AID 1379; Kinase-Glo luciferase, ATP luminescence, 8 min; also: nearly all actives have a fitted effect of over 60% in size
#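 Inhibition of Kinase-Glo luciferase light generation was assessed at 10 uM ATP in pH 7.2 imidazole buffer, with luminescence measured after eight minutes at ambient temperature.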
# * = called active by the depositor; ? = inconclusive; · = no result shown; [ ] = another dose, or the depositor's remark. Calls follow the shape of the dose curve; as a rule, active = well fitted curve in the direction sought with a large enough effect; inconclusive = small, poorly fitted or top-dose-only effect, or another doubt; inactive = no such curve, though single readings can be large; an effect the other way counts as inactive or inconclusive. % is scaled to controls: 0 for no effect and ±100 for the full control effect; potency is read from the fitted curve at half-maximal effect.
SMILES,Gal4-VP16 FLuc,RORg inh,KinaseGlo FLuc
O=S(=O)(CCC(F)=C(F)F)c1nnnn1C1CCCCC1,7%,-25%,0%
CCOc1cc(NS(=O)(=O)c2ccc(NC(C)=O)cc2)c(OCC)cc1NC(=O)C(C)C,4%,0%,-7%
CC(=O)c1ccc(C(=O)N2CCCC(N3CCN(c4ccc(F)cc4)CC3)C2)s1 (stereo not given),-9%,-3%,·
COC(=O)c1sc(N)c(C(=O)OC)c1COC(=O)CCNS(=O)(=O)c1ccc(C)cc1,-5%,18%,1%
Cc1ccccc1C(=O)NNC(=S)NC(=O)c1cccs1,13µM*,7.9µM*,·
CCOC(=O)c1ccc(S(=O)(=O)N2CCN(C(=O)c3cc(=O)c4ccccc4o3)CC2)cc1,-3%,12%,0%
COc1ccc(-n2c(=O)c(-c3ccc(Cl)cc3)nc3cncnc32)cc1,-6%,?,-1%
CC(=O)OCC(NC(=O)C1CCCN1C(=O)OC(C)(C)C)C1OC(n2ccc(=O)[nH]c2=O)C(OC(C)=O)C1OC(C)=O (stereo not given),-4%,-11%,·
C/C(=N\Nc1nc(N)cc(Cl)n1)c1cccc(N)c1,-8%,23%,-2%
O=C(Nc1nc2ccccc2n1CCN1CCOCC1)c1ccc(Cl)cc1,2.8µM*,0.4µM*,·
Cc1cccc(C)c1NC(=S)NC(C)(C)CO,3%,-39%,·
COc1ccc(/C=C/C2=CC(C)(C)NC(=S)N2)cc1,2.5µM*,1.3µM*,2%
FC(F)(F)c1nc(NCc2ccccc2)c2nnn(Cc3ccccc3)c2n1,-27%,8.9µM*,·
CCCc1cc(C(=O)NNC(=S)NCC)c2ccccc2n1,?,-40%,-3%
Cc1ccc(C2=NOC(=O)/C2=C\C=C\c2ccccc2)cc1,?,14µM*,-9%
COC(=O)C1=C(C)N(c2ccc(OC)cc2)C(C)=C(C(=O)OC)C1c1ccccc1,5%,0%,·
COC(=O)[C@H](Cc1ccccc1)[C@@H](C)OS(N)(=O)=O,3%,1%,·
COc1ccc(CNc2cc(C)nc3ncnn23)c(OC)c1,11µM*,-23%,14%
CCOC(=O)C1(Cc2ccccc2)CCCN(Cc2ccccn2)C1 (stereo not given),-12%,13µM*,0%
Cc1ccc(C(=O)CNc2ccc(C)cc2C)cc1,-9%,0%,·
COc1ccc(Cn2c(-c3ccc(OC)cc3)n[nH]c2=S)cc1,-27%,7.9µM*,·
Cc1ccc(S(=O)(=O)N2CCC(C(=O)C3C(=O)CC(C)(C)CC3=O)CC2)cc1,11%,2%,1%
CC(C)=NOc1cc(NC(=O)CCl)cc([N+](=O)[O-])c1,7.1µM*,10µM*,0%
CCOc1cccc(-c2c(C(=O)N/N=C/c3ccsc3)nnn2-c2nonc2N)c1,25µM*,11µM*,·
Nc1nc(CN2CCCCCC2)nc(Nc2ccccc2)n1,-1%[0.365 µM],-30%,-1%
SMILES,Gal4-VP16 FLuc,RORg inh,KinaseGlo FLuc
Cc1csc2c(=O)n(CCO)c(=O)[nH]c12,6%,-12%,·
CCCCCc1ccc(OCCOCCn2c[n+](C)c3ccccc32)c(CCCCC)c1,16µM*,?,0%
O=c1[nH]n(-c2ccc(F)cc2)c2ncccc12,-3%,19%,-3%
Cc1cc(C)c(S(=O)(=O)N2CCCC(C(=O)N3CCOCC3)C2)c(C)c1 (stereo not given),5%,-27%,·
O=C(CN(CCc1ccccc1)C(=O)c1csnn1)NC1CCCC1,-12%,19%,-2%
COc1ccc(-c2noc(CNC(=O)c3ccc4c(c3)OCO4)n2)cc1OC,11%,0%,·
COCCN(C(=S)Nc1cc(C)cc(C)c1)C(C)c1cccs1 (stereo not given),22µM*,10µM*,4%
Cc1cc(O)c(C(C)(C)C)cc1Sc1cc(C(C)(C)C)c(O)cc1C,?,10µM*,·
O=C(NC1CCCCC1)c1ccccc1NC(=S)NC(=O)C1CC1,0%,-17%,-5%
Cc1ccc(Nc2nc(-c3ccncc3)nc3ccccc23)cc1,-1%,-24%,·
Cc1n(CC(=O)c2ccc(F)cc2)c2ccccc2[n+]1C,4%,19%,2%
CN(C)CCCn1c(=S)[nH]c2sc3c(c2c1=O)CCCC3,?,14µM*,·
NC(=O)c1cccnc1Oc1ccc(Cl)cc1,8%,1%,·
CCC(C)Sc1nnc(CNC(=O)C23CC4CC(CC(C4)C2)C3)n1C1CCCCC1 (stereo not given),?,11µM*,2%
Cc1[nH]c(=S)c(C#N)c(C)c1Cc1ccc(Cl)cc1Cl,20µM*,3.2µM*,·
O=C(COc1ccccc1)Nc1ncccn1,5%,38%,10%
Nc1sc2c(c1C(=O)c1ccc(Cl)cc1)CCCC2,0%,19%,·
CCc1nc2sc3ccccc3c(=O)c2c(=O)n1Cc1ccc(OC)cc1,-24%,?,·
Cc1ccc(C)c(NC(=O)CCC(=O)N/N=C/c2ccc[nH]2)c1,-12%,17%,-3%

# Bioassay records from PubChem BioAssay.
